Bioassay records deposited in PubChem by several laboratories.
Rows were chosen to be rich in hits. Some 2.5% of all compounds tested hit in one or more screens of this group.
MEKK2wt PB1 HTS = raises or lowers MEK5 binding to wildtype human MEKK2 PB1 domain | actives 1.1% (n = 290,000) | AID 1531 | Q9Y2U5 | binding response (% of control), % at 10 µM | bead flow cytometry, Alexa488-MEK5 binding to MEKK2 WT; actives lie on both sides; in the data active means binding response below about 67% or above about 130%
MEKK2mut PB1 HTS = signal of MEK5 binding to mutant human MEKK2 PB1 domain; bead flow cytometry, Alexa488-MEK5 binding to MEKK2 mutant; percent response, % at 10 µM; actives 0.35% (n = 290,000); AID 1530; in the data active means percent response above about 24%, passing the limit was not always enough
Rce1 inh = inhibitors of yeast Ras-converting enzyme. Q03530. yeast membranes, quenched prenylated peptide cleavage fluorescence. calls only. actives 0.27% (n = 290,000);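 active means fall in fluorescence gain of 50% or more versus controls, with final raw signal at or below 3038400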
Target sequence (Q03530 whole entry, looked up): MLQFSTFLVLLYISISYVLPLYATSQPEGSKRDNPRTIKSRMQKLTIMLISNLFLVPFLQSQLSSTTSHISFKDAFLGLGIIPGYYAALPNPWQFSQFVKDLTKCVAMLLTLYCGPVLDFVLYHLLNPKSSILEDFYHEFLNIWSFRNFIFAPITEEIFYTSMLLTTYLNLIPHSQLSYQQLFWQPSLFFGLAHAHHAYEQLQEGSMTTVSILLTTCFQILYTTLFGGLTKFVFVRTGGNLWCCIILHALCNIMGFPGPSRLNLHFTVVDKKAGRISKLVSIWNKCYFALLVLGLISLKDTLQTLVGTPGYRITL
MEKK3 PB1 HTS = modulators (inhibitors or enhancers) of MEK5 binding to human MEKK3 PB1 domain. binding response (% of control), % at 10 µM. actives 1.4% (n = 290,000). bead-based flow cytometry, Alexa488-MEK5 binding to MEKK3; actives lie on both sides; 0 = blocked by unlabeled MEK5, 100 = vehicle;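 active means binding response more than 3 SD above or below the average of its plate-row segment, actives on both sides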;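 further: Alexa488 bead fluorescence after subtracting the streptavidin-only scavenger bead signal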
UBC13 polyUb = human UBC13 polyubiquitination inhibition. UBC13 polyubiquitin chain formation, TR-FRET. inhibition, % at 20 µM. actives 0.47% (n = 330,000); in the data active means inhibition above about 45%, passing the limit was not always enough
Target sequence (P61088 whole entry, looked up): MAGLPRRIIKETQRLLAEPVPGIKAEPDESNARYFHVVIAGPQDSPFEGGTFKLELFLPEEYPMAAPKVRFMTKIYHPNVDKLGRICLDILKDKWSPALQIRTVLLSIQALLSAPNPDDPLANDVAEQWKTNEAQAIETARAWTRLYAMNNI
MEKK2wt confirm = raises or lowers MEK5 binding to wildtype human MEKK2, retest; binding response (% of control), % at 10 µM; bead flow cytometry, Alexa488-MEK5 binding to MEKK2 WT; actives lie on both sides; shares compounds with MEKK3 PB1 HTS; actives 2.4% (n = 5,900); AID 1892; in the data active means binding response below about 16% or above about 210%; inactive means in between
MEKK2mut confirm = signal of MEK5 binding to mutant human MEKK2, retest; percent response, % at 10 µM; shares compounds with MEKK3 PB1 HTS; bead flow cytometry, Alexa488-MEK5 binding to MEKK2 mutant; AID 1893; actives 2% (n = 5,900); in the data active means percent response mostly above about 71%, no sharp cut-off; inactive means mostly below about 38%;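 further: higher means compound restores mutant binding toward wildtype level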
MEKK3-MEK5 inh = confirmation of inhibitors of MEK5 binding to human MEKK3 | shares compounds with MEKK3 PB1 HTS | bead flow cytometry, Alexa488-MEK5 binding to MEKK3; active compounds read low | binding response (% of control), % at 10 µM | actives 1.8% (n = 5,900);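 active means binding response below 72% of control, or above a set upper limit, though filed actives all read lower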;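 further: lower values mean stronger disruption of MEK5 binding to MEKK3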
Numbers stand for hits; - = inactive; . = no result shown; + = active, no number; ! = not active in a repeat; [ ] = remark or other dose.

SMILES	MEKK2wt PB1 HTS	MEKK2mut PB1 HTS	Rce1 inh	MEKK3 PB1 HTS	UBC13 polyUb	MEKK2wt confirm	MEKK2mut confirm	MEKK3-MEK5 inh
Cc1ccc(-c2nnc(Oc3ccc(NC(=O)c4ccccc4)cc3)c3ccccc23)cc1	-	-	-	-	-	.	.	.
O=C(Nc1ccc(N2CCCCC2)cc1)c1cncc(Br)c1	38[inhibitor]	-	-	-	-	-	-	-
COc1ccc(-n2nc3c(N)n[nH]c3cc2=O)cc1	-	-	.	67[inhibitor]	-	-	-	68
Cc1ccc(NC(=O)CN(C)C(=O)C(C)OC(=O)c2ccccc2NCCO)cc1 (stereo unspecified)	.	.	-	.	-	.	.	.
C/C(CC(=O)Nc1cc(Cl)ccc1Cl)=N\NC(=O)c1ccccc1Br	-	-	-	-	-	.	.	.
CCC(C)N1C(=O)/C(=C/c2c(NCCCOC(C)C)nc3c(C)cccn3c2=O)SC1=S (stereo unspecified)	.	123	.	32[inhibitor]	-	-	-	-
Cn1c(NC(=O)c2ccc(Cl)cc2)cc(=O)n(C)c1=O	-	-	-	136	-	-	-	-
COc1ccc([C@H]2/C=C\CN(S(=O)(=O)c3ccc(C)cc3)[C@@H](C)C(=O)N2Cc2ccc(F)cc2)cc1	-	-	-	-	-	.	.	.
CC(C)C(=O)c1ccc(O)c(O)c1	-	-	-	70[inhibitor]	-	-	-	-
Cc1oc(-c2ccccc2F)nc1CS(=O)(=O)CC(=O)NCCCN1CCc2ccccc2C1	149	-	-	-	-	-	-	-
O=C(CSc1nc2ccccc2c(=O)n1Cc1ccc(Cl)cc1)NCc1cccs1	-	-	-	-	-	.	.	.
O=C(CN1CCCc2ccccc21)N/N=C/c1ccc(F)cc1F	-	-	-	-	-	.	.	.
COc1ccc(-c2nc(C(N)=O)c3[nH]c(=O)n(-c4cccc(Cl)c4)c3n2)cc1OC	.	.	-	.	.	.	.	.
COc1ccc(CCCC(=O)Nc2ccc(F)cc2)cc1	-	-	-	-	-	.	.	.
Cn1nc(-c2ccc(Cl)cc2)c2cc(C(=O)NCCCN3CCOCC3)sc21	154	-	-	-	-	-	-	-
COc1cc(/C=C2\SC(=S)N(CC(=O)Nc3ccc(O)cc3)C2=O)cc(OC)c1OC	-	90.0	-	67.0[inhibitor]	.	-	-	-
Cc1ccc(S(=O)(=O)Nc2c(C)nn(C)c2C)c(C)c1	.	.	-	.	-	.	.	.
CCCN1CCN(CCCNC(=O)c2cc3c(=O)oc4ccc(C)cc4c3s2)CC1	-	-	-	-	-	.	.	.
CCOC(=O)C(NC(=O)NCc1ccc(F)cc1)(OCC)C(F)(F)F (stereo unspecified)	-	-	-	128	-	-	-	-
CC1SC(c2ccc(F)cc2)NC1=O (stereo unspecified)	-	-	-	-	-	.	.	.
CC1CCc2sc(C(=O)N=Nc3c(O)[nH]c4ccccc34)cc2C1 (stereo unspecified)	-	-	-	130.0	-	-	-	-
COC(=O)c1cc(C(=O)OC)cc(N2C(=O)CC(NNC(=O)c3ccc(C)cc3)C2=O)c1 (stereo unspecified)	-	-	-	61[inhibitor]	-	-	-	-
O=C1CCN(CCc2ccccc2)CCN1CCSc1ccc(Br)cc1	-	-	-	-	-	.	.	.
COc1ccc2c(c1)c(/C=N/Nc1nc3ccccc3[nH]1)c(C)n2C	164	51	-	-	-	-	-	-
Cc1ccc(NC(=O)C2CCCN2C(=O)OCc2ccccc2)c(O)c1 (stereo unspecified)	-	-	-	-	-	.	.	.
SMILES	MEKK2wt PB1 HTS	MEKK2mut PB1 HTS	Rce1 inh	MEKK3 PB1 HTS	UBC13 polyUb	MEKK2wt confirm	MEKK2mut confirm	MEKK3-MEK5 inh
COc1ccc(OCC(=O)N/N=C/c2ccsc2)cc1	-	-	-	140	-	-	-	-
CCCCCCCCCCCCCCCCn1cc[n+](CC(C)=O)c1	220	89	.	-	.	-	-	-
COc1ccc(/C=C/C(=O)OCC(=O)NCc2ccco2)cc1OC	-	-	-	-	-	.	.	.
COCCNC(=O)c1cc2c(=O)n(C)c3ccccc3c2n1C	-	-	-	-	-	.	.	.
COc1cc2c(cc1NC(=S)NC(=O)c1c(OC)cccc1OC)oc1ccccc12	-	-	-	129	-	-	-	-
COC(=O)CC1C(=O)NCCN1C(=O)CSc1nc2ccc([N+](=O)[O-])cc2s1 (stereo unspecified)	-	-	-	-	-	.	.	.
CN1c2ccccc2-c2nc3ccccc3n2C1c1cccs1 (stereo unspecified)	-	-	+	181.0	-	-	-	-
CSCCC(NC(=O)c1cccc([N+](=O)[O-])c1)C(=O)O (stereo unspecified)	-	-	-	-	-	.	.	.
Cc1nn2c(NCCCN(C)C)c3c(nc2c1-c1ccccc1)CCC3	173	34	-	-	-	-	-	-
O=[N+]([O-])c1ccc(Cl)cc1N1CCOCC1	-	-	-	-	-	.	.	.
O=C(Cc1c[nH]c2ccccc12)N1CCc2ccccc21	1.0[inhibitor]	-	-	2.0[inhibitor]	-	-	-	-
CSC[C@H](NC(=O)COc1cc2c(c3oc(=O)c(C)c(C)c13)CCC(C)(C)O2)C(=O)O	-	-	-	-	-	.	.	.
Cc1ccc(C(=O)O)cc1NC(=S)NC(=O)c1ccc([N+](=O)[O-])c(C)c1	-	-	-	-	-	.	.	.
Cc1ccc(S(=O)(=O)N2CCCCC2)cc1NC(=O)COc1ccccc1F	-	-	-	-	-	.	.	.
CCC(C)NS(=O)(=O)c1ccc(S(=O)(=O)N(CCc2ccc(OC)c(OC)c2)Cc2cccs2)cc1 (stereo unspecified)	-	-	-	147	-	-	-	-
COc1ccc2c(c1)C(c1cccs1)=NNC(c1ccncc1)=N2	-	-	-	-	-	.	.	.
O=C(COc1ccc(F)cc1)NCC1(N2CCCCC2)CCCCC1	.	.	.	.	-	.	.	.
CCOC(=O)Cn1c(=N)n(CCOc2ccc3ccccc3c2)c2ccccc21	146	-	-	-	-	-	-	-
CCOC(=O)/C(C#N)=C/Nc1ccccc1OC	2.0[inhibitor]	-	-	2.0[inhibitor]	-	-	-	-
